Laboratory results reported in the supplement of paper PMC10849652.
About 7,900 targets were measured; listed, in parts, are those with a hit and a random draw of the rest. About 0.6% of all pairs of compound and target were hits. Unmarked numbers belong to inactive results.

Tests used:
Experiment in all cases: log2 fold change, soluble protein after heating vs DMSO (PISA); higher = thermal stabilisation; K562 cells, 10 uM, 30 min; active = over 0.2 and 3.5 SD of the protein, either way, in both replicates (recomputed)
[1] = compound: C1=CC=C(C=C1)[C@H](COC2=CC3=C(C=C2)NC(=O)N3)NC(=O)C4=CC=CN(C4=O)CC5=CC(=C(C=C5)F)F
How it was run: (§1)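 Values are thermal stability changes relative to control samples and are taken from duplicates. They are stated as log2 fold changes. Before quantification by TMTpro 16plex LC-MS/MS with equalised channel sums, K562 cells at 2×10^6 cells/mL were treated with 10 μM compound for 30 min, heated in aliquots for 3 min across 48°C-58°C, pooled, extracted in PBS with 0.5% NP-40 at 4°C, and centrifuged at 21,000xg for 90 min to give the soluble supernatant.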

[2] = compound: CC1=C(SC2=C1C(=N[C@H](C3=NN=C(N32)C)CC(=O)N)C4=CC=C(C=C4)Cl)C
How it was run: as §1

[3] = compound: CC1=C2C(=CC=C1)N=C(N(C2=O)C3=CC=CC=C3C)CN4C=NC5=C(N=CN=C54)N
How it was run: as §1

[4] = compound: Cc1sc2c(c1C)C(c1ccc(Cl)cc1)=N[C@@H](CC(=O)OC(C)(C)C)c1nnc(C)n1-2
How it was run: as §1

[5] = compound: c1ccc([C@@H]2C[C@H]2NC2CCNCC2)cc1
How it was run: as §1

Chain of UniProt Q14C86 (Q14C86 whole entry, looked up): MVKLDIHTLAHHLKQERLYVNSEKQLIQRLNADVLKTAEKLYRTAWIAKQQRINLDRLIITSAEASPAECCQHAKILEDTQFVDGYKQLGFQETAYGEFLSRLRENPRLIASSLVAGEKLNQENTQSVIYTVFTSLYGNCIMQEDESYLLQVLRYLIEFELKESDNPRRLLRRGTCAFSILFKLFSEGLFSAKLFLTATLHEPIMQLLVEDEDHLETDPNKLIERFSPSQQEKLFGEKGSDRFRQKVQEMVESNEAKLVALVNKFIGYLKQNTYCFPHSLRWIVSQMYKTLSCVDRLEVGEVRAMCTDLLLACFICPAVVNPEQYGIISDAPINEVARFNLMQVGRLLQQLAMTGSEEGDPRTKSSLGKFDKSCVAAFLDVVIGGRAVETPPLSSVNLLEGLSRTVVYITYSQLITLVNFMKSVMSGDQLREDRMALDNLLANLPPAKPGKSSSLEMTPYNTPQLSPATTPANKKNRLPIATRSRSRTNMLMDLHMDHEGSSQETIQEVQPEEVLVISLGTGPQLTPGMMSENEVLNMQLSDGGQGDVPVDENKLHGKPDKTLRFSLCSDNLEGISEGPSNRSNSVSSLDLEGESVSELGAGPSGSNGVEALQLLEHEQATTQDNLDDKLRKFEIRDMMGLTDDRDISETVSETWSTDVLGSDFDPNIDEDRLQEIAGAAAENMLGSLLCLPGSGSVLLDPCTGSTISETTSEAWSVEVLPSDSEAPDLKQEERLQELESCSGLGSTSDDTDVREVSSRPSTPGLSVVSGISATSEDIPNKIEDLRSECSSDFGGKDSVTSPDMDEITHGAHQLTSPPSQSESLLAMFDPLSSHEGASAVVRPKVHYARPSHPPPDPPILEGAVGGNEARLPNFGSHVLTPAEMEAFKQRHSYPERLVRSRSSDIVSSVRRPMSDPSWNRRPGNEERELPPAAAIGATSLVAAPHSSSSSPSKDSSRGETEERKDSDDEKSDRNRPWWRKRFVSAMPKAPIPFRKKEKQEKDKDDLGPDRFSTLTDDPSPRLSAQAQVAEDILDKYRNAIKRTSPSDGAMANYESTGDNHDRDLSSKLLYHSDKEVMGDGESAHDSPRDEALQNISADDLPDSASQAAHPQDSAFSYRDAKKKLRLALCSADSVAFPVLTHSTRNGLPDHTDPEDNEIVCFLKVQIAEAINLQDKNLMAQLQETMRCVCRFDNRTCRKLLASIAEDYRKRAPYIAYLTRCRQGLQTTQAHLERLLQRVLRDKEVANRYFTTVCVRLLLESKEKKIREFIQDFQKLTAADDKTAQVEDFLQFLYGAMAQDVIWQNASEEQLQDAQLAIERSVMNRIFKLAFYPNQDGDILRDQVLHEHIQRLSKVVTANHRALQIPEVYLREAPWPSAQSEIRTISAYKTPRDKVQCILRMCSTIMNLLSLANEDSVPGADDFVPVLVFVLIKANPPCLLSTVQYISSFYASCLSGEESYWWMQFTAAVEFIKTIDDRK
Chain of UniProt O00291 (O00291 whole entry, looked up): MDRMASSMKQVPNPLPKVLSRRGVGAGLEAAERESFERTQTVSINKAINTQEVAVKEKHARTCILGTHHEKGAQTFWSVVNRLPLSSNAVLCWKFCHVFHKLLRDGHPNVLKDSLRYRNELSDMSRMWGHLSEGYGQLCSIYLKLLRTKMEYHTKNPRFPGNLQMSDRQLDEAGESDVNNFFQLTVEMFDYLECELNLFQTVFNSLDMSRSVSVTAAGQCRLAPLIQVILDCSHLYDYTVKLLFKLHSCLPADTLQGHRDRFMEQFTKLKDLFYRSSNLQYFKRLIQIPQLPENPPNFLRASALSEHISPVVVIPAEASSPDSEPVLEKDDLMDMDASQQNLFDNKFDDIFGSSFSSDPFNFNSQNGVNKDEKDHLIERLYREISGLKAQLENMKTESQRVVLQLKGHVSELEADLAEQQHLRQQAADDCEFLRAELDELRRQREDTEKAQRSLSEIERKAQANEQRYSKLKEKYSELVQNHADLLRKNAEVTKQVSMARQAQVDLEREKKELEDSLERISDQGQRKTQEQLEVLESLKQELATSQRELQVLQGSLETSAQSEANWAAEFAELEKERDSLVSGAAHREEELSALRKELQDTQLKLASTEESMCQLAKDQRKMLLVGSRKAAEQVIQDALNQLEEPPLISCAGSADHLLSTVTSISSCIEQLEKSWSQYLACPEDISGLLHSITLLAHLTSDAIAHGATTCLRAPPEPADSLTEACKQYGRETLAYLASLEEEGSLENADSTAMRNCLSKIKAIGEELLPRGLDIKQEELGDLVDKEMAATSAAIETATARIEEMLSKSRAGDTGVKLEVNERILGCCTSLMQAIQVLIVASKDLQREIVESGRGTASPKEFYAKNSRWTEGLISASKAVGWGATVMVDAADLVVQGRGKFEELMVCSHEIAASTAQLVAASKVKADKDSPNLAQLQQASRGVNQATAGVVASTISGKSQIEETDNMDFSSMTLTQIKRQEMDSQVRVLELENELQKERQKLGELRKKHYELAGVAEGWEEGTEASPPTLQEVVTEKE
Chain of UniProt O14929 (O14929 whole entry, looked up): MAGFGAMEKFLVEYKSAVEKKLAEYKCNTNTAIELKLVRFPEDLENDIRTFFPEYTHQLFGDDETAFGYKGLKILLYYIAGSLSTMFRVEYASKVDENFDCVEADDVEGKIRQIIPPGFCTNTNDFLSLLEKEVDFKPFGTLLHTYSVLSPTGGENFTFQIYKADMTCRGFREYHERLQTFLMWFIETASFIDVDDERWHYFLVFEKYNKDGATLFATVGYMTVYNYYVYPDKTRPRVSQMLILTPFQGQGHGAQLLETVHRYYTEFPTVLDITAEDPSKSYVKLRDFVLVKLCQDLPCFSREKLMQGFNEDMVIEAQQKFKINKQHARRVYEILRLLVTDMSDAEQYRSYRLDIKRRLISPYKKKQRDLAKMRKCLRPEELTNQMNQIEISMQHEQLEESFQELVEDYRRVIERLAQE
Chain of UniProt P15586 (P15586 whole entry, looked up): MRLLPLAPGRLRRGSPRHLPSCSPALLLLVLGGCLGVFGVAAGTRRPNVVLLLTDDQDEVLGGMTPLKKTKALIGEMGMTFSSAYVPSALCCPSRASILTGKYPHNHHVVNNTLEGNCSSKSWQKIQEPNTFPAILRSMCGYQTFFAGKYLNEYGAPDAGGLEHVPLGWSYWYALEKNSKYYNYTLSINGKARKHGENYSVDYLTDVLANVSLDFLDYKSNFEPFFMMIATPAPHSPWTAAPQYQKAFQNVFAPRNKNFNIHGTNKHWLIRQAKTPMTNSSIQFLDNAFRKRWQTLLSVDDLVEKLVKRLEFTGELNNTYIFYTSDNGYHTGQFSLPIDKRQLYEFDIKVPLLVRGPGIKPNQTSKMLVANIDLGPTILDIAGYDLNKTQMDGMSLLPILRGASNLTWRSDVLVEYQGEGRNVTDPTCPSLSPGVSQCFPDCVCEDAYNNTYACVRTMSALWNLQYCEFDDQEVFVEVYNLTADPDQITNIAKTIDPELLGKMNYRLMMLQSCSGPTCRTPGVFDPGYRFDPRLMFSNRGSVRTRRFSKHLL
Chain of UniProt P48507 (P48507 whole entry, looked up): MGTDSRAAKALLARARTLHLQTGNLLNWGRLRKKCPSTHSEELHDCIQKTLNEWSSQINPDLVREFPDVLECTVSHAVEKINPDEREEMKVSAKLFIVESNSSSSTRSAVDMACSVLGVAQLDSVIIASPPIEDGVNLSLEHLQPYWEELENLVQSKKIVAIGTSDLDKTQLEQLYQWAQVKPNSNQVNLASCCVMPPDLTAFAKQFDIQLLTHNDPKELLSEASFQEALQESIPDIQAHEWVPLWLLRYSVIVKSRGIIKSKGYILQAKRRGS
Chain of UniProt O15228 (O15228 whole entry, looked up): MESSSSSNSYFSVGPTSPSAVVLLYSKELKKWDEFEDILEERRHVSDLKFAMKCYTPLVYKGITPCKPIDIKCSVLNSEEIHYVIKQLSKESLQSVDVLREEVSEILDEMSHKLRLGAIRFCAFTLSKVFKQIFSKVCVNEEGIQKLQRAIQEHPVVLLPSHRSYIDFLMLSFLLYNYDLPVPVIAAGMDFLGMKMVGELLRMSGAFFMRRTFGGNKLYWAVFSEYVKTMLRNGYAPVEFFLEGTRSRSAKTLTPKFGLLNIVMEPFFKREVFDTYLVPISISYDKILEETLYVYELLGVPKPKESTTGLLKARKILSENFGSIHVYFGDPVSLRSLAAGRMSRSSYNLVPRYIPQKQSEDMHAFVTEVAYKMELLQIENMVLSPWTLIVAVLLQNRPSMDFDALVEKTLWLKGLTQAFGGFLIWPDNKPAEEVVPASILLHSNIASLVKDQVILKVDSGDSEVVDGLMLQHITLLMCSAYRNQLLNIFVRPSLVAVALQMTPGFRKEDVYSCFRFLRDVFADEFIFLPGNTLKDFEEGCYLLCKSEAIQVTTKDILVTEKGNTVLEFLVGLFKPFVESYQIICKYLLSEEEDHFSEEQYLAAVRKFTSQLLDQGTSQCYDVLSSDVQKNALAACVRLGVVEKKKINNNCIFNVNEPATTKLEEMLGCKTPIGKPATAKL

Question: HAT1 (UniProt O14929) was tested. Which log2 fold change [1] did it give?
Answer: 0.009

Question: What about the log2 fold change [2] of the same target?
Answer: -0.005

Question: What about the log2 fold change [3] of the same target?
Answer: 0.007

Question: And the log2 fold change [4]?
Answer: -0.101

Question: What about the log2 fold change [5] of the same target?
Answer: -0.05

Question: Which results are given for GAPVD1 isoform 6 (UniProt Q14C86)?
Answer: log2 fold change [1]: -0.09; log2 fold change [2]: 0.008; log2 fold change [3]: 0.097; log2 fold change [4]: 0.012; log2 fold change [5]: -0.018

Question: What does the source list for GNS (UniProt P15586)?
Answer: log2 fold change [1]: 0.037; log2 fold change [2]: 0.011; log2 fold change [3]: 0.013; log2 fold change [4]: -0.001; log2 fold change [5]: 0.027

Question: How did the log2 fold change [1] turn out when HIP1 (UniProt O00291) was run?
Answer: 0.137

Question: What about the log2 fold change [2] of the same target?
Answer: -0.009

Question: And the log2 fold change [3]?
Answer: 0.106

Question: What about the log2 fold change [4] of the same target?
Answer: 0.019

Question: What about the log2 fold change [5] of the same target?
Answer: 0.045

Question: With HLTF (UniProt Q14527) as the target, how does the log2 fold change [1] read?
Answer: 0.003

Question: What about the log2 fold change [2] of the same target?
Answer: 0.012

Question: What about the log2 fold change [3] of the same target?
Answer: 0.062

Question: And the log2 fold change [4]?
Answer: 0

Question: And the log2 fold change [5]?
Answer: -0.001

Question: GCLM (UniProt P48507) was tested. Which log2 fold change [1] did it give?
Answer: -0.014

Question: What about the log2 fold change [2] of the same target?
Answer: 0.062

Question: What about the log2 fold change [3] of the same target?
Answer: 0.108

Question: What about the log2 fold change [4] of the same target?
Answer: 0

Question: And the log2 fold change [5]?
Answer: -0.053

Question: With IFI30 (UniProt P13284) as the target, how does the log2 fold change [1] read?
Answer: -0.066

Question: What about the log2 fold change [2] of the same target?
Answer: 0.01

Question: What about the log2 fold change [3] of the same target?
Answer: -0.06

Question: What about the log2 fold change [4] of the same target?
Answer: 0.004

Question: And the log2 fold change [5]?
Answer: 0.048

Question: Which log2 fold change [1] does the source give for FAT2 (UniProt Q9NYQ8) here?
Answer: -0.092

Question: What about the log2 fold change [2] of the same target?
Answer: 0.669 (active)

Question: And the log2 fold change [3]?
Answer: 0.163

Question: What about the log2 fold change [4] of the same target?
Answer: -0.091

Question: What about the log2 fold change [5] of the same target?
Answer: -0.218

Question: Which log2 fold change [1] does the source give for GNPAT (UniProt O15228) here?
Answer: -0.034

Question: What about the log2 fold change [2] of the same target?
Answer: 0.043

Question: What about the log2 fold change [3] of the same target?
Answer: 0.07

Question: What about the log2 fold change [4] of the same target?
Answer: -0.01

Question: And the log2 fold change [5]?
Answer: -0.036
